# Experimental data reported in PubChem BioAssay AID527 (NMMLSC, 2006).
# Among all 24,000 compounds or so, about 65 (0.3%) were called active. The sample holds actives, similar compounds and a random draw of the others, so the mix is not that of the screen.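 Rule for the calls: active = share of bacteria positive for the green fluorescent reporter and its mean brightness both inhibited by 50% or more; inactive = the rest, inconclusive results apart.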
# Test: S. aureus quorum sensing inhibitors, primary screen, RNAIII-GFP reporter, flow cytometry (AID 527);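 note: 0% = AIP-stimulated control and 100% = unstimulated bacteria without AIP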
# Conditions: S. aureus RN6390 RNAIII-GFP reporter, AIP-induced, flow cytometry 3 h, at 2 µM, stronger effect = higher value
# [1] = measured here: inhibition of GFP MFI
Compound,inhibition,inhibition [1]
Cc1nnc(SCCCn2c(N3CCCCC3)nc3c2c(=O)[nH]c(=O)n3C)s1,2.3% (inactive),8.9%
COc1ccccc1C(=O)N1CCN=C1SCc1cccnc1,-1.3% (inactive),-5.4%
Cc1cc(C)c2c(n1)nn1c(N3CCOCC3)cc(C)nc21,-1.1% (inactive),1.4%
CC1CCCCC1NC(=O)CCS(=O)(=O)c1cccc2nonc12 (stereo unspecified),4% (inactive),22.1%
CC(C)OCCCNC(=O)CNC(=O)c1cccs1,-1.5% (inactive),-15.3%
COc1ccc(-c2noc(COc3ccc(Cl)c(C)c3)n2)cc1,0.3% (inactive),-1.9%
CCn1cc(C(=O)NCC2CCCO2)c(=O)c2cc(S(=O)(=O)N3CCCCC3)ccc21 (stereo unspecified),-8.4% (inactive),-14.4%
COc1ccc(C(=O)NCc2cn3ccccc3n2)cc1,-9.5% (inactive),-17.4%
CCOC(=O)CSC1=C(C#N)C(c2sccc2C)CC(=O)N1 (stereo unspecified),-0.9% (inactive),-28.9%
O=C(CN1CCN(C(=O)c2ccco2)CC1)Nc1ccc2c(c1)OCO2,0.1% (inactive),18.6%
COc1cccc(N(C(=O)c2ccn[nH]2)C2(C(=O)Nc3c(C)cccc3C)CCCCC2)c1,5.5% (inactive),-8%
CCOc1ccc(-c2nnn(CC(=O)N3CCN(c4ccc(F)cc4)CC3)n2)cc1OCC,0.7% (inactive),1.3%
COc1ccc(N2CCN(CCNC(=O)c3nnc(Cc4c(F)cccc4Cl)o3)CC2)cc1,-1.4% (inactive),-14%
